# Results filed as inconclusive are left out. Where a call stands in place of a potency, no number is given. Activity calls are given as the source filed them. Calls follow the shape of the dose curve; as a rule, active = well fitted inhibition curve with a large enough effect; inconclusive = small, poorly fitted or top-dose-only effect; inactive = flat fitted curve, though single readings scatter.
# Target: Aldehyde dehydrogenase, mitochondrial (Homo sapiens) (UniProt P05091)
# Assay: qHTS for Inhibitors of the Aldehyde Dehydrogenase Family (ALDH2) Primary screen (AID 2061308); also: nearly all actives have a fitted effect of over 55% in size
# Conditions: ALDH2 enzyme inhibition qHTS, 1536-well; series mostly up to 56 µM
row,SMILES,Potency
1,O=S(=O)(Nc1ccccc1)c1ccc(NCc2cccc(Cl)c2O)cc1,inactive
2,COc1cccc(C2c3c(ncn(-c4cccc(C)c4)c3=N)Oc3ccc4ccccc4c32)c1 (stereo not given),inactive
3,O=[S+]([O-])(Nc1ccc(C2CCNCC2)cc1)c1ccc(NCc2ccc(Cl)cc2O)cc1,inactive
4,COc1ccc(NS(=O)(=O)c2ccc(C)cc2)c(C(=O)Nc2nc(-c3ccccc3)cs2)c1,inactive
5,COc1cc(-c2nc(Nc3ccc(F)c(F)c3)c3ccccc3n2)ccn1,inactive
6,Cc1cc(C)nc(/N=C(\NC#N)N2CCN(c3cccc(C(F)(F)F)c3)CC2)c1,inactive
7,CNc1cc2c(cc1S(=O)(=O)Nc1ccc(C)c(C)c1)CCC(=O)N2,inactive
8,O=C(O)c1ccc(O)c2ncc(N3CCCCC3CCc3ccccn3)cc12 (stereo not given),inactive
9,N#Cc1cccc(NS(=O)(=O)c2ccc3c(c2)CCC(=O)N3)c1,inactive
10,Cc1ccc(C(=O)NC2CCN(C#N)CC2)cc1,inactive
11,N#Cc1nc(NCCCO)nc(Nc2ccccc2)n1,inactive
12,O=C1CCCC2=C1C(c1[nH]ncc1Cl)N=C(Nc1nc3cc([S+](=O)([O-])N4CCCC4)ccc3o1)N2 (stereo not given),inactive
13,Cc1cnc(-c2ccccc2C(C)C)nc1NCc1ccc(-c2cccc(S(N)(=O)=O)c2)cc1,inactive
14,CC(C)(C)c1ccc(NC(=O)c2cccs2)cn1,inactive
15,Cc1ccc(S(=O)(=O)Nc2cc3c(cc2C(=O)Nc2nc(-c4ccccc4)cs2)OCO3)cc1,inactive
16,Cc1nc(NC2CCCCC2)c2nc(-c3ccccc3)n(CC3CCN(C)CC3)c2n1,inactive
17,CCCCNc1nc(C)nc2c1nc(C)n2CCC,inactive
18,CC(=O)Nc1sc2c(c1-c1ccc(F)cc1)CCNC2,inactive
19,O=C(O)c1ccc(-c2ccc3ncnc(N4CCOCC4)c3c2)o1,inactive
20,Cc1cnc(-c2ccccc2C(C)C)nc1NCc1ccc(C2CCCNC2)cc1 (stereo not given),inactive

row,SMILES,Potency
1,CCC(C)C(=O)OC1C(C)C2(O)C(C=C(CO)CC3(O)C(=O)C(C)=CC32)C2C(C)(C)C12OC(=O)C(C)C (stereo not given),inactive
2,O=C(Nc1ccc(-c2cn[nH]c2)cc1)Nc1nnc(-c2ccncc2)s1,inactive
3,O=C(COC(=O)CNC(=O)C1CCCCC1)Nc1cc(C(F)(F)F)ccc1Cl,inactive
4,O=C1CCc2cc(S(=O)(=O)Nc3ccc4ccccc4c3)ccc2N1,inactive
5,O=C(Nc1ccc(Oc2ccccc2)cc1)Nc1nnc(-c2ccncc2)s1,inactive
6,O=C1CCCC2=C1C(c1[nH]ncc1Cl)N=C(Nc1nccs1)N2 (stereo not given),inactive
7,C=CC1C(OC2OC(CO)C(O)C(O)C2O)OC=C2C(=O)N3C(C(=O)O)Cc4c([nH]c5ccccc45)C3CC21 (stereo not given),inactive
8,Cc1nc(NC2CCCCC2)c2nc(-c3ccccc3)n(CCN(C)C)c2n1,inactive
9,COc1cc(-c2ncn(/C=C\C(=O)OC(C)C)n2)cc(C(F)(F)F)c1,inactive
10,O=c1cc(CN2CCCN(c3ccc(C(F)(F)F)cn3)CC2)nc2ccccn12,inactive
11,CN(C)c1ccc(-c2cc(O)c3ncccc3c2)cc1,inactive
12,Cc1ccc(S(=O)(=O)Nc2cnccc2C(=O)Nc2nc(-c3ccccc3)cs2)cc1,inactive
13,Cc1cc(NS(=O)(=O)c2cc3c(cc2F)NC(=O)CC3)ccc1Cl,inactive
14,OCc1ccnc(NC(=S)N2CCN(c3cccc(C(F)(F)F)c3)CC2)c1,inactive
15,CCCCc1ccc(C(=O)Nc2ccc(S(=O)(=O)Nc3nccs3)cc2)cc1,inactive
16,C=C1C(=O)O[C@@H]2/C=C(\CO)CC/C=C(/C=O)C[C@@H](O)[C@@H]12,inactive
17,FC(F)(F)c1cccc(-c2ccc(CNc3nc(-c4ccccc4C(F)(F)F)nc4ccccc34)cc2)c1,inactive
18,Cc1ccccc1-c1nc(NCc2cccs2)c2ccccc2n1,inactive
19,Cc1nc(NC2CCCCC2)c2nc(-c3ccccc3)n(CCN3CCCC3)c2n1,inactive
20,O=C1CCCC2=C1C1(CCCC1)N=C(Nc1nc3ccccc3o1)N2,inactive
